Our source for the growth values is PubChem BioAssay (NCI).

Structures are written as SMILES. This is part of a sample that, as a whole, favours compounds with a hit. Of some 83,000 tested, about 20% had one in any assay.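 In brief: 96-well plates, 48 h treatment, single concentration, percent growth endpoint.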 A number with no mark means an inactive call. Calls of active or inactive are those of the source. Rule for the calls: active = growth percent below 10; inactive = the rest.

Test systems include DU-145 prostate; K-562 leukemia; MALME-3M melanoma; MDA-MB-231 breast; RXF 393 renal; SF-268 CNS; SF-295 CNS; SF-539 CNS; UACC-257 melanoma; M14 melanoma.
Common to all, as to test: NCI-60 one-dose screen, 48 h (100 = growth as untreated, 0 = no growth, -100 = all killed)
Holding throughout (conditions): 10 µM unless noted

For `CCN1CCN(Cc2ccc(C(=O)Nc3cccc(Nc4ccc5c(OC)cccc5n4)c3)cc2C(F)(F)F)CC1`, the growth with DU-145 prostate is -57.9% (active); in the assay with K-562 leukemia, 0.423% (active); with MALME-3M melanoma, -94.8% (active); in the assay with MDA-MB-231 breast, -94% (active); in the assay on RXF 393 renal, -93.3% (active); in the assay with SF-268 CNS it was -19.1% (active). The growth was -95.3% (active) in the assay on SF-295 CNS, -100% (active) in the assay with SF-539 CNS, -82.8% (active) in the assay on UACC-257 melanoma and -74.8% (active) in the assay with M14 melanoma.
For the compound `CN1CCN(c2ccc3c4c(cccc24)C(=O)N(c2cccc(-c4nn(-c5ccccc5)cc4-c4nc5ccccc5s4)c2)C3=O)CC1`, the growth in the assay with DU-145 prostate is 58.4%; with K-562 leukemia it was -57.6% (active); with MALME-3M melanoma, 74.4%; in the assay on MDA-MB-231 breast, 33.7%; in the assay on RXF 393 renal it was 72.9%; in the assay on SF-268 CNS it was 100%. The growth in the assay with SF-295 CNS was 112%; with SF-539 CNS it was 81.6%; in the assay on UACC-257 melanoma it was 119%; with M14 melanoma it was 90.6%.
Turning to `FC(F)(F)c1cc2c(Cl)ncnc2n1CCC1CCOCC1`, the growth in the assay on DU-145 prostate is -99.6% (active); with K-562 leukemia, -26.3% (active); in the assay with MALME-3M melanoma it was 79.2%; in the assay on MDA-MB-231 breast, 0.4% (active); in the assay with RXF 393 renal, 57.8%; in the assay on SF-268 CNS it was -71.1% (active). Besides, the growth with SF-295 CNS was 70.8%; in the assay on SF-539 CNS, 70.8%; with UACC-257 melanoma, 37.6%; in the assay on M14 melanoma, -83.5% (active).
Consider `Cn1cc(-c2cc3nc(-c4cn(C)c5ncc(Br)cc45)cc(N)n3n2)c2cc(F)ccc21`, for which the growth is 0.863% (active) in the assay with DU-145 prostate; 21.9% with K-562 leukemia; 8.23% (active) in the assay with MALME-3M melanoma; -42.1% (active) in the assay with MDA-MB-231 breast; -39.8% (active) in the assay on RXF 393 renal; 57.6% in the assay with SF-268 CNS. The growth was -45.7% (active) with SF-295 CNS, -26.5% (active) in the assay on SF-539 CNS, 24.4% in the assay with UACC-257 melanoma and 7.16% (active) in the assay with M14 melanoma.
`N/C(=N\c1nc2ccc([N+](=O)[O-])cc2s1)NC(=O)Nc1ccccc1Cl`: the growth is 45.5% in the assay with DU-145 prostate; 13% with K-562 leukemia; -17.1% (active) in the assay with MALME-3M melanoma; 15% with MDA-MB-231 breast; 25% in the assay with RXF 393 renal; 56.1% with SF-268 CNS. Further, the growth with SF-295 CNS is 58.5%; in the assay with SF-539 CNS, 11.1%; with UACC-257 melanoma it was 89.6%; in the assay on M14 melanoma, 62.8%.
For the compound `Nc1nn2c(-c3cc4ccccc4oc3=O)ccnc2c1N=Nc1ccccc1`, the growth was 90.6% in the assay on DU-145 prostate; 67.2% with K-562 leukemia; 81.9% in the assay on MALME-3M melanoma; -34.8% (active) in the assay on MDA-MB-231 breast; 2.06% (active) with RXF 393 renal; 61.8% in the assay on SF-268 CNS. For the same compound, the growth with SF-295 CNS was 72.3%; in the assay on SF-539 CNS, -62.4% (active); in the assay on UACC-257 melanoma, 109%; in the assay with M14 melanoma it was 92.1%.
In the case of `O=c1c(-c2nc(-c3ccccc3)c(-c3ccccc3)[nH]2)coc2ccc(F)cc12`, the growth with DU-145 prostate was 46.1%; in the assay with K-562 leukemia, 32.5%; with MALME-3M melanoma, 52%; in the assay on MDA-MB-231 breast, 64%; in the assay on RXF 393 renal, 92.3%; in the assay on SF-268 CNS, 64%. Moreover, the growth in the assay with SF-295 CNS is 71.5%; in the assay with SF-539 CNS it was 70.9%; in the assay on UACC-257 melanoma, 77.6%; with M14 melanoma, 53.3%.
Consider `Cc1ccc2nc(COc3ccc(C(=O)NNC(=O)Nc4ccc(Cl)c(C(F)(F)F)c4)cc3)[nH]c2c1`, for which the growth in the assay with DU-145 prostate is 59.3%; in the assay on K-562 leukemia, 20.8%; in the assay on MALME-3M melanoma, -48.5% (active); in the assay with MDA-MB-231 breast, 3.89% (active); in the assay on RXF 393 renal, 50.2%; with SF-268 CNS, 40.1%. Also, the growth in the assay with SF-295 CNS is 63%; in the assay with SF-539 CNS it was -10.6% (active); in the assay with UACC-257 melanoma, -17.4% (active); in the assay on M14 melanoma, 27.7%.
Take `CCc1ccccc1NC(=O)N/C(N)=N/c1nc2ccccc2s1`: the growth in the assay on DU-145 prostate is -8.39% (active); with K-562 leukemia, 10.6%; with MALME-3M melanoma, 5.84% (active); with MDA-MB-231 breast, -21.3% (active); in the assay with RXF 393 renal, 11.8%; in the assay with SF-268 CNS, 29.6%. The growth with SF-295 CNS is -9.81% (active); in the assay with SF-539 CNS, -50.4% (active); with UACC-257 melanoma, 49.7%; in the assay with M14 melanoma, 9.76% (active).
With `COc1cc2cc(C(=O)N3C[C@@H](CCl)c4c3cc(OC(=O)N(CCC(=O)N3CCN(C)CC3)C3CCCCC3)c3ccccc43)[nH]c2c(OC)c1OC`, the growth with DU-145 prostate was -73.5% (active); in the assay on K-562 leukemia, -20.6% (active); in the assay with MALME-3M melanoma, -97.6% (active); with MDA-MB-231 breast, -61.4% (active); in the assay on RXF 393 renal, -93.3% (active); with SF-268 CNS it was -41.5% (active). Further, the growth is -68.3% (active) in the assay on SF-295 CNS, -93% (active) in the assay with SF-539 CNS, -78.6% (active) in the assay on UACC-257 melanoma and -84.5% (active) in the assay with M14 melanoma.
For `COC(=O)c1cccc(Oc2ccc(NC(=O)Nc3cc(C(F)(F)F)ccc3F)cc2)c1`, the growth is 78.8% in the assay on DU-145 prostate; 59.5% in the assay on K-562 leukemia; 77.7% in the assay on MALME-3M melanoma; 40% with MDA-MB-231 breast; 41.4% in the assay on RXF 393 renal; 50.2% in the assay on SF-268 CNS. The growth with SF-295 CNS is 58.8%; in the assay with SF-539 CNS, 34.1%; in the assay on UACC-257 melanoma it was 90.8%; in the assay with M14 melanoma, 84.9%.
With `COc1cccc(C(N)=Nc2ccc(OCCCCCCCCn3cncn3)cc2)c1`, the growth with K-562 leukemia was 15.8%; in the assay with MALME-3M melanoma it was 37.4%; in the assay on SF-268 CNS it was 27%; in the assay with UACC-257 melanoma it was 39.1%; in the assay with M14 melanoma, 22.6%.
